Measured values from PubChem BioAssay AID2796 (The Scripps Research Institute Molecular Screening Center, 2010).
Among all 320,000 compounds or so, about 8,000 (2.5%) were called active. The sample holds actives, similar compounds and a random draw of the others, so the mix is not that of the screen. Unmarked numbers belong to inactive results. Rule as the data show it: active = activation above about 47%; inactive = the rest.

These compounds were tested against Aryl hydrocarbon receptor (Homo sapiens) (UniProt P35869) (assay: AHR activators, primary screen, cell-based, luminescence, luciferase reporter, human (AID 2796;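 also: 0% = vehicle wells and 100% = reference agonist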)). Settings: AHR-responsive luciferase reporter cells, at 5 µM, hits give high values.
Sequence of Aryl hydrocarbon receptor (Homo sapiens) (P35869 whole entry, looked up): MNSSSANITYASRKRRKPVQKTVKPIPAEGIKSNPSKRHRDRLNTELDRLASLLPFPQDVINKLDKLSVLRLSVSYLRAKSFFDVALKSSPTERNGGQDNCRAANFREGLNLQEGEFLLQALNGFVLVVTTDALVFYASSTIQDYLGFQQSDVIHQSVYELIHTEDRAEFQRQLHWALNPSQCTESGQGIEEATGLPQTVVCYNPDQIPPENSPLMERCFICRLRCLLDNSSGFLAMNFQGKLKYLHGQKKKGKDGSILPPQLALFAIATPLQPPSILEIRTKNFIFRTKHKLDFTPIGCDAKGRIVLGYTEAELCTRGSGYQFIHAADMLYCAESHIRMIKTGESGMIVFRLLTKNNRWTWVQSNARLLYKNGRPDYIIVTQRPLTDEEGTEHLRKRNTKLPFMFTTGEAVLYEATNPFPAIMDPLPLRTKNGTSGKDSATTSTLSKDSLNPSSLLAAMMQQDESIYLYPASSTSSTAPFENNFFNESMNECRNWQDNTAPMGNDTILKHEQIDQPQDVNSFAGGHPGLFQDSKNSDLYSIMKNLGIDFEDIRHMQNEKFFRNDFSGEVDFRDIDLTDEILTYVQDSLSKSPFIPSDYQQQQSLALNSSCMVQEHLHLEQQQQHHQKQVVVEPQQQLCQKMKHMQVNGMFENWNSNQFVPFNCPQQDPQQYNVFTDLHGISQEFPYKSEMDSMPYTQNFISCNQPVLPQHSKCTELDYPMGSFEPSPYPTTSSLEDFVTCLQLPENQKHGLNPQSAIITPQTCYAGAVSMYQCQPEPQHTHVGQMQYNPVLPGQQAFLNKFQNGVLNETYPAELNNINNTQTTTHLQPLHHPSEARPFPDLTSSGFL
Work on CCCN1C(=O)C(NC(C)=O)c2cc(OC)ccc21 (stereo unspecified) yielded an activation of 0.18%. In the case of OCCCNc1nc(-c2ccccc2)c2cc(Cl)ccc2n1, the activation is reported as 3.68%. C[C@H](CO)N1C[C@H](C)[C@@H](CN(C)S(=O)(=O)c2ccc(F)cc2)Oc2c(NC(=O)Nc3ccccc3)cccc2C1=O was tested, and the activation was 0.64%. COc1ccc(NC(=O)C2COc3ccccc3O2)cc1 (stereo unspecified) was tested, and the activation was 1.18%. For CCc1ccccc1NC(=S)N(CCN1CCCCCC1)Cc1ccco1, the activation was 0.79%. With CCCCNC(=O)C1CCCN(S(=O)(=O)c2ccc(S(=O)(=O)NCC(C)C)cc2)C1 (stereo unspecified) the activation was -3.28%. O=C1c2ccccc2C(=O)N1c1cccc2ccccc12 showed an activation of 0.6%. With O=C(Nc1ccnc(-c2ccncc2)n1)c1cccs1 the activation was 55.7% (active). In the case of COc1ccccc1NC(=O)Nc1nc(CC(=O)Nc2ccccc2F)cs1, the activation is reported as 25%. O=C(Nc1cnccn1)c1cccnc1 gave an activation of 0.46%. In the case of Cc1ccc(-n2c(SCC(=O)NCCC3=CCCCC3)nc3n[nH]c(C)c3c2=N)cc1Cl, the activation is reported as 24.8%. COc1ccccc1CCNS(=O)(=O)c1cc2c3c(c1)C(C)C(=O)N3CCC2 (stereo unspecified) gave an activation of 4.39%. CC(Oc1cccc(NC(=O)c2cccs2)c1)C(=O)c1ccccc1 (stereo unspecified) gave an activation of 5.22%. Work on CCCc1c(C(=O)O)cnn1-c1ccc(Cl)cc1 yielded an activation of -2.51%. In the case of CC(C)(C)n1nc(Cc2cccc3ccccc23)c(C#N)c1N, the activation is reported as 51.2% (active). With COc1cc(OC)c(NS(=O)(=O)c2cn(C)cn2)cc1Cl the activation was -0.48%. Cc1cccc(C(=O)OCC(=O)NC(C)C2CC3CCC2C3)c1O (stereo unspecified) gave an activation of -0.37%. O=C(CCCOc1ccccc1)NCc1ccco1 showed an activation of 1.62%. For C/C(CC1CC(C)(C)OC1=O)=N/Nc1nc(-c2ccccc2)cs1 (stereo unspecified), the activation was 124% (active). For COC(=O)c1[nH]c2ccc(Br)cc2c1NC(=O)Oc1ccccc1, the activation was 48.5% (active). Oc1ccc(C2Nc3cccc4cccc(c34)N2)cc1 showed an activation of 9.92%. Cc1cc(=O)oc2cc(NC(=O)C(C)Oc3ccccc3)ccc12 (stereo unspecified) showed an activation of 2.24%. CCOC(=O)C(=Cc1ccccc1OC)C(=O)OCC gave an activation of -3.1%. For C/C(=N\NC(=O)CNc1cccc2ccccc12)c1ccc(Br)s1, the activation was 91.4% (active). Cc1ccc(S(=O)(=O)NC(C)C(=O)NCc2ccc(Cl)cc2)cc1 (stereo unspecified) gave an activation of 0.98%. With Brc1ccc(-c2csc(N/N=C/c3ccc4c(c3)OCO4)n2)cc1 the activation was 58% (active). Work on CCOC(=O)c1cc(NC(=O)c2cccnc2)ccn1 yielded an activation of 4.05%. In the case of Cc1ccc(-c2nc(C#N)c(NCCCn3ccnc3)o2)cc1, the activation is reported as 124% (active). COc1ccc(CN2CCN(Cc3cn(C)nc3-c3ccccc3)CC2CCO)c(C)c1C (stereo unspecified) gave an activation of 2.04%. Compound Cc1cc(C)c(NC(=O)CN2CCOCCOCCOCCOCC2)c(C)c1 has an activation of 0.35%. CC(C)(C)c1cc(C(=O)N/N=C/c2ccc([N+](=O)[O-])s2)n[nH]1 gave an activation of -8.74%. c1ccc(-c2nccc(-c3ccc(-n4cnc5ccccc54)cc3)n2)nc1 showed an activation of -6.06%. With COC(=O)c1ccccc1NC(=O)CSc1nnnn1C the activation was 3.56%. Work on CC(=O)Nc1nc(N(C)C)nc(N(C)C)n1 yielded an activation of -2.86%. Work on O=C(COC(=O)c1ccco1)Nc1ccc(Cl)cn1 yielded an activation of 10.9%. In the case of CCC(C)NCC(=O)Nc1ccc([N+](=O)[O-])cc1C(=O)Nc1ccccc1F (stereo unspecified), the activation is reported as 104% (active). CCOc1cccc(C(=O)Nc2cnn(Cc3ccccc3)c2)c1 was tested, and the activation was 47.8% (active). CCSc1nnc(-c2cc3c(s2)-c2ccccc2CC3)o1 was tested, and the activation was 62.1% (active). For COc1cc(SC#N)ccc1N=Cc1c(C)[nH]n(-c2ccc(C)cc2)c1=O, the activation was 71.7% (active). With Nc1ccn(C2CC(O)C(CO)O2)c(=O)n1 (stereo unspecified) the activation was -4.38%. Work on COc1ccc(OC)c(NC(=O)CC(Cc2ccccc2OC)C(=O)O)c1 (stereo unspecified) yielded an activation of -3.53%. Cc1ccc(/C([O-])=C(/C(=S)NCc2ccco2)[n+]2ccccc2)cc1[N+](=O)[O-] gave an activation of 2.88%. For CN(C)c1nc(Nc2ccc(Cl)c(Cl)c2)nc(N(C)C)n1, the activation was 130% (active). Work on COc1ccc2ccccc2c1CNCc1ccccn1 yielded an activation of 18.4%. With O=C(CC1C(=O)NCCN1Cc1ccc(-c2ccccc2)cc1)NCc1ccncc1 (stereo unspecified) the activation was 0.69%. With O=C(Nc1ccccc1)c1ccc(NC(=O)c2cccs2)cc1 the activation was -3.44%. CC12CCC(C(=O)N3CCN(c4ncccn4)CC3)(c3nc4ccccc4nc31)C2(C)C (stereo unspecified) gave an activation of 16.9%. In the case of N#CCCCn1c(O)c(N=NC(=O)C(O)c2ccccc2)c2ccccc21 (stereo unspecified), the activation is reported as 6.74%. In the case of Fc1ccc(-c2nnc(CSc3nnc(-c4ccc5c(c4)OCO5)o3)o2)cc1, the activation is reported as 11.2%. COc1cc(NC(=O)COC(=O)c2cnc(C)cn2)c(C)cc1[N+](=O)[O-] was tested, and the activation was 49.4% (active). In the case of O=C(CSc1cccc2cccnc12)N/N=C/c1cccnc1, the activation is reported as 150% (active). In the case of NC(=O)c1c(NC(=O)CSc2nnc(-c3ccco3)n2N)sc2c1CCCC2, the activation is reported as 19.8%. O=C1OC[C@@H]2CCCN2C(=O)[C@H](CC(=O)N(CCO)Cc2ccccc2)C/C=C\CC[C@@H]1Cc1ccc(F)cc1 showed an activation of -2.45%. For CCc1nc(Nc2ccc3nccnc3c2)c2oc3ccccc3c2n1, the activation was 85.3% (active). With COc1ccc(Cl)cc1C(=O)NNC(=S)NC1CCCC1 the activation was 32.1%. Compound Cc1ccc(S(=O)(=O)N(CC(=O)Nc2cccc([N+](=O)[O-])c2)Cc2ccc(Cl)cc2)cc1 has an activation of 6.55%. O=C(Cc1cccs1)Nc1ccc([N+](=O)[O-])cc1 was tested, and the activation was 0.97%. For C/C(=N\NC(=O)C(N)=O)c1ccc2c(c1)OCCO2, the activation was 3.27%. CCCNC(=S)NC1CC2CCCC(C1)N2CC(C)C (stereo unspecified) gave an activation of 2.13%. CN(Cc1cccc2ncccc12)C(=O)CC1C(=O)NCCN1Cc1ccc(F)cc1 (stereo unspecified) showed an activation of -0.17%. COc1ccc(S(=O)(=O)N2CCC(C(=O)NCc3ccco3)CC2)cc1C gave an activation of 0.76%. In the case of CCOc1ccccc1NC(=O)CCS(=O)(=O)c1cccc2nsnc12, the activation is reported as 11.7%. O=C(c1ccc(F)cc1)C1CCN(Cc2cn[nH]c2-c2ccccc2)CC1 gave an activation of 3.88%. With COc1cccc(CNS(=O)(=O)c2ccc3c(c2)N(C(C)=O)CCS3)c1 the activation was 7.96%. Cc1ccc(-n2[nH]c(C)c(/C=N/NC(=O)c3cccc([N+](=O)[O-])c3)c2=O)cc1C gave an activation of 15.9%. Compound O=C(Cn1nc(CNc2ccc(Cl)cc2)[n+]2c1CCCCC2)c1ccc(Cl)cc1 has an activation of 28.6%. CN(C)C1=NC[C@H](Cc2ccccc2)N1CCc1ccc(F)cc1 showed an activation of 5.16%. O=C(Cc1ccc(F)cc1)N/N=C/c1ccc2c(c1)OCO2 gave an activation of 42%. In the case of CC(NC(=O)COc1ccc(-c2ccccc2)cc1)C1CCCO1 (stereo unspecified), the activation is reported as 19.8%. N#Cc1ccc(C2N=C(c3ccccc3)NO2)cc1 (stereo unspecified) showed an activation of 0.8%. In the case of O=c1cc(Cn2nnc(-c3ccc(Cl)cc3)n2)nc2sccn12, the activation is reported as 3.29%. Cn1c(S(=O)(=O)O)nc2ccccc21 was tested, and the activation was 3.28%. Cc1ccc(NC(=O)c2cc(-c3ccccc3O)n[nH]2)cc1C was tested, and the activation was -2.85%. O=C(COC(=O)c1ccc([N+](=O)[O-])cc1Cl)NC(=O)c1ccccc1 gave an activation of 0.29%. For c1ccc2c(c1)CCc1snnc1-2, the activation was 2.81%. CCOC(=O)N1CCN(C(=O)CSc2nc(C)nc3c2c(=O)n(C)c(=O)n3C)CC1 was tested, and the activation was -2.19%. For Nc1[nH][nH]c(=O)c1N=Nc1ccc2c(c1)OCO2, the activation was 96.5% (active). Work on COc1cccc(/C=C/c2ccc3ccccc3n2)c1OC(C)=O yielded an activation of 8.53%. With CCCCC/C=C/C1=CC(=O)C[C@H](c2ccc(Cl)cc2)C1 the activation was 0.78%. COc1cc(C2OC(c3cc(OC)c(OC)c(OC)c3)C(C)C2C)cc(OC)c1OC (stereo unspecified) was tested, and the activation was 3.59%. Cc1c(NC(=O)c2cc(-c3ccc(Br)cc3)on2)c(=O)n(-c2ccccc2)n1C gave an activation of -3.47%. Work on O=C(NC(=O)c1ccc(Cl)c(Cl)c1)OC1CCS(=O)(=O)C1 (stereo unspecified) yielded an activation of 2.16%. In the case of O=C(Cn1ncc(N2CCCC2)c(Br)c1=O)c1ccc(Cl)cc1, the activation is reported as 3.04%. O=C(Nc1cccc(-n2cnnn2)c1)c1cccnc1 showed an activation of 4.54%. Work on CCOC(=O)N1CCN(C(=O)COCc2cc(-c3ccc4c(c3)OCO4)on2)CC1 yielded an activation of 0.94%. With c1ccc2c(C[n+]3csc4ccccc43)cccc2c1 the activation was 12.7%. CC1(C)CC(=O)C=C(c2ccc3ncccc3c2)C1 showed an activation of 8.47%. CCN(CC(=O)NC1CCS(=O)(=O)C1)c1nc(-c2cccnc2)nc2ccccc12 (stereo unspecified) gave an activation of 1.86%. With COC(=O)c1sccc1NC(=S)Nc1ccc(C)cc1 the activation was 1.83%. For Cc1ccnc(-n2sc3ccccc3c2=O)n1, the activation was 98.3% (active). Cn1cncc1C#Cc1c(-c2ccsc2)sc2ccccc12 was tested, and the activation was 52.7% (active). For CCNC(=S)N1CCN(S(=O)(=O)c2ccc(Cl)s2)CC1, the activation was -1.16%. In the case of CCCC(=O)Nc1ccc(C(=O)NCCCn2ccnc2)cc1, the activation is reported as 0.23%. For COc1ccc(C(=O)N(C)CC(O)c2ccccc2)cc1OC1CCN(C(C)=O)CC1 (stereo unspecified), the activation was 2.56%. In the case of Cn1c(N2CCOCC2)c(C=O)c2ccccc21, the activation is reported as 1.65%. With CC(NC(=O)CN(C)S(=O)(=O)c1ccc(F)cc1)C1CC2CCC1C2 (stereo unspecified) the activation was -0.07%.
